{"source": "PubChem BioAssay AID1347426", "about": "(Functional Genomics Laboratory (NCATS/FGL), 2020)", "note": "Out of some 31,000 sequences screened, about 1,400 (4.5%) were called active. This excerpt belongs to a sample that is enriched for actives. Values without a mark were called inactive.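 How the source made its calls: active means median seed-adjusted z-score above 1 or below -1; inactive means the rest.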", "data": [{"test": "Novel Modifiers of Survival Motor Neuron (SMN) Protein: Gene Identification via Genome-wide siRNA Screen;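 further: luminescence tracks full-length SMN protein made from the SMN2 reporter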", "details": "HEK293T SMN2-luciferase reporter, siRNA knockdown, 72 h; actives lie on both sides", "in_short": "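HEK293T cells stably carrying an SMN2 promoter/splicing cassette–luciferase reporter were reverse-transfected with 1 pmol siRNA per well (druggable-genome library, 3 siRNAs per gene) and grown 72 h at 37 °C. Luminescence, normalized to negative-control siRNA and log10-transformed, was scored as MAD.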", "values": [{"sequence": "GAUUACCCUUAGAUCAUAUTT against NARG1", "median seed-adjusted z-score": "-1.02 (active)"}, {"sequence": "CGACGAUUCGUGCUUAAUATT against MYO5C", "median seed-adjusted z-score": 0}, {"sequence": "GGUCUACUUCUACUACAAUTT against UTY", "median seed-adjusted z-score": -0.538}, {"sequence": "GGGUAUCACCUCACGCUUATT against ABCA12", "median seed-adjusted z-score": 0.0759}, {"sequence": "CAGCGGAUGUGUUCAGUCUTT against PKMYT1", "median seed-adjusted z-score": 0.65}, {"sequence": "GAGAACAUGUUGUUCCGCUTT against SSPO", "median seed-adjusted z-score": 0.397}, {"sequence": "CAGCAACCAAUGAUAUAUATT against POLR2K", "median seed-adjusted z-score": "-3.72 (active)"}, {"sequence": "CUAUAACUGUUCGUGCUUATT against USP47", "median seed-adjusted z-score": 0.3}, {"sequence": "GAGUGGGCGUGGAUAGAAATT against PSMC2", "median seed-adjusted z-score": "-1.96 (active)"}, {"sequence": "GCAUUUACACUGUAUAUUATT against POU4F2", "median seed-adjusted z-score": "1.46 (active)"}, {"sequence": "GGAUGCCCACUGUAUCAUATT against MYST2", "median seed-adjusted z-score": "-1.46 (active)"}, {"sequence": "GAACGGGUAUGUGGAGAUATT against INHBA", "median seed-adjusted z-score": 0.361}, {"sequence": "GUCUGUCGCUACUACAAUATT against SLCO2B1", "median seed-adjusted z-score": 0.289}, {"sequence": "GAAUAGAGAUCAAAUUCCATT against CD163", "median seed-adjusted z-score": 0.021}, {"sequence": "GCAUCUUUCUGAGUUCACUTT against SLC22A11", "median seed-adjusted z-score": 0}, {"sequence": "CAAUCCAUGUCAUAGGGAATT against ZNF702", "median seed-adjusted z-score": 0.204}, {"sequence": "UAAUUGACCUGACCAGUUUTT against SLC30A8", "median seed-adjusted z-score": -0.767}, {"sequence": "GCUAAGUACAAAUCAUUCATT against FCN1", "median seed-adjusted z-score": 0.346}, {"sequence": "GGAUGGACUUUAUCCAGCATT against TM7SF4", "median seed-adjusted z-score": 0.0246}, {"sequence": "GCUACUAUGCUGAAGAUCATT against CDH18", "median seed-adjusted z-score": 0.21}, {"sequence": "CGCUGGACUUCGUCAAGAATT against KCNC4", "median seed-adjusted z-score": -0.433}, {"sequence": "GCGAUGCCUAUAAAACCUATT against TRYX3", "median seed-adjusted z-score": "2.3 (active)"}, {"sequence": "AGAUCAUGACUUGUGCUGATT against SEZ6L2", "median seed-adjusted z-score": -0.331}, {"sequence": "GAGUGAGAGCUGUAGAAAATT against CREB3", "median seed-adjusted z-score": 0.0509}, {"sequence": "GGAAAGUUAUCAGGAUGCATT against SAG", "median seed-adjusted z-score": 0}, {"sequence": "AGCUCUACAUUGGCGAUGATT against DUPD1", "median seed-adjusted z-score": -0.406}, {"sequence": "GGUUCCGAAUCUAUUCCAATT against PLTP", "median seed-adjusted z-score": "1.09 (active)"}, {"sequence": "CCGUGAUCGUGAAGCUAGATT against PKD2", "median seed-adjusted z-score": 0.219}, {"sequence": "GGAGACAUCUGACCCAGCATT against ARHGAP9", "median seed-adjusted z-score": 0}, {"sequence": "GCCGGUGCUUUAUCUCAUUTT against GPR87", "median seed-adjusted z-score": 0.237}, {"sequence": "CGAGGAACUAAGACUCAAATT against GPR151", "median seed-adjusted z-score": -0.263}, {"sequence": "CAAGAACGUGUACAAGUUUTT against RPN2", "median seed-adjusted z-score": -0.217}, {"sequence": "GAACUUGACCAGUUAGACUTT against GTF3C3", "median seed-adjusted z-score": 0.21}, {"sequence": "ACUUUGUCCGUGUGUCUUATT against SLC30A3", "median seed-adjusted z-score": "-1.26 (active)"}, {"sequence": "CCUCGUCGAUCGUGCAUCUTT against ADRA2C", "median seed-adjusted z-score": 0}, {"sequence": "GGAGCACAGAAUACCGGAATT against C3orf64", "median seed-adjusted z-score": 0.0771}, {"sequence": "GAAAUUCCACUGUAUCUAATT against COX7A2", "median seed-adjusted z-score": -0.0808}, {"sequence": "CAUUCGCAAAGGUAUCAUUTT against SLC20A2", "median seed-adjusted z-score": -0.0546}, {"sequence": "GAAUAUCUAGGUACAUGGATT against ADCY10", "median seed-adjusted z-score": -0.573}, {"sequence": "CUGUGGUCUCUGUCUCUUATT against GPR75", "median seed-adjusted z-score": 0}, {"sequence": "CCCUAAUUCUUCGUCAUAATT against AMIGO2", "median seed-adjusted z-score": -0.258}, {"sequence": "GGAUGCAGAACGACGUGAATT against SLC25A10", "median seed-adjusted z-score": -0.571}, {"sequence": "GCAACUUCGUGAGAUUACATT against COLEC12", "median seed-adjusted z-score": "-1.04 (active)"}, {"sequence": "AGAACAUCAUCGCGCGGGATT against FOXB1", "median seed-adjusted z-score": 0.223}, {"sequence": "CAUGUCACCUGCAAAAUUATT against THEM2", "median seed-adjusted z-score": 0.449}, {"sequence": "GAGAAGAUGUGGACAUACATT against GRIA1", "median seed-adjusted z-score": 0.927}, {"sequence": "ACAAGACUCUGGACAUUAATT against DHRS4", "median seed-adjusted z-score": 0.263}, {"sequence": "AGAUCAACCCAGAUAACUATT against INCENP", "median seed-adjusted z-score": -0.339}, {"sequence": "CCUGGAUCCAAAUAGCGAATT against SMARCA2", "median seed-adjusted z-score": -0.458}, {"sequence": "GAAACGCAAGGGUACAGAATT against RUVBL2", "median seed-adjusted z-score": -0.0764}, {"sequence": "GACUGACGAUGACACGGAATT against KPNA6", "median seed-adjusted z-score": "-1.54 (active)"}, {"sequence": "CCACUAGCACAUUCCGCAATT against RBP2", "median seed-adjusted z-score": 0.0132}, {"sequence": "CGGAUACGCUAAAAAUCAATT against B3GNTL1", "median seed-adjusted z-score": 0}, {"sequence": "GAAAUGACCUUAUUAGUCATT against RYK", "median seed-adjusted z-score": -0.446}, {"sequence": "CCUUUUACAUGUUCUAUUUTT against SIVA1", "median seed-adjusted z-score": 0.0451}, {"sequence": "GCUUCUCAUGGGAUCAAAATT against PGCP", "median seed-adjusted z-score": 0.145}, {"sequence": "GGAAACGAUUAUUACAACUTT against LRRK2", "median seed-adjusted z-score": -0.671}, {"sequence": "CACCUGUUCGUGUCCUUCATT against SCTR", "median seed-adjusted z-score": -0.352}, {"sequence": "GCACUCUGAAGAUCGAAUATT against HNRNPL", "median seed-adjusted z-score": "1.04 (active)"}, {"sequence": "CGUGUUCAGUGGAAUCACATT against NPC1", "median seed-adjusted z-score": -0.195}, {"sequence": "CUACCUCUAUAUCACCAAATT against KDELR1", "median seed-adjusted z-score": -0.0168}, {"sequence": "ACAGAAUAAUGUACAAGAATT against POLR2K", "median seed-adjusted z-score": "-3.72 (active)"}, {"sequence": "GGAUAAUGGAGAACUCAGATT against NSFL1C", "median seed-adjusted z-score": -0.0899}, {"sequence": "GCGCAAUAAUGAACGGCAATT against GALNT14", "median seed-adjusted z-score": 0}, {"sequence": "AAACUAACAUUCGAUUGAATT against TRIM48", "median seed-adjusted z-score": 0}, {"sequence": "CCCUUCGCGUUGUUGCUCATT against DHRS1", "median seed-adjusted z-score": 0}, {"sequence": "AGCAGAUGGUUUUCGAGAATT against COPZ2", "median seed-adjusted z-score": "-1.23 (active)"}, {"sequence": "GGCUGGUACCUGGAUGAGATT against FTCD", "median seed-adjusted z-score": -0.27}, {"sequence": "UUUUUGAUGUGGACUCAAATT against USP18", "median seed-adjusted z-score": -0.326}, {"sequence": "CAACUACACUGUCAACUACTT against DTX2", "median seed-adjusted z-score": 0.0597}, {"sequence": "CCACAUCUCUACUCGUGAATT against ULK4", "median seed-adjusted z-score": 0.0834}, {"sequence": "AGCAUGUGGUAGACGAGAATT against RGS19", "median seed-adjusted z-score": 0.295}, {"sequence": "GUAUGUCACCUAUCACUGUTT against SLC25A38", "median seed-adjusted z-score": 0}, {"sequence": "CACGGUAUCUCAACCGGAATT against HGS", "median seed-adjusted z-score": "1.16 (active)"}, {"sequence": "GACCAGAUCUUUAAUCUCATT against RGS10", "median seed-adjusted z-score": 0.304}, {"sequence": "CAAGGUCUGUAGUCAAAAUTT against ZNF677", "median seed-adjusted z-score": -0.441}, {"sequence": "CUACCGGAUUGAGAUGGAATT against MEGF6", "median seed-adjusted z-score": 0}, {"sequence": "CGGUGGGAUGGGAACGAAATT against DRAP1", "median seed-adjusted z-score": "1.08 (active)"}, {"sequence": "CCAUUGUCACGGGCUUGUATT against ENPP3", "median seed-adjusted z-score": 0.66}, {"sequence": "CGCUCUACCUGAUCUGCUATT against SLC43A2", "median seed-adjusted z-score": -0.202}, {"sequence": "GGCUGUCCGACUCAACAUATT against SIGLEC12", "median seed-adjusted z-score": 0.226}, {"sequence": "CAUCGUCUCUGCUGACAAATT against TUBAL3", "median seed-adjusted z-score": "1.05 (active)"}, {"sequence": "GUUCCAUCUUGAUCGAGUATT against RASSF9", "median seed-adjusted z-score": 0.314}, {"sequence": "AGAAAUUGGUGUUCAGAAUTT against GTF2F2", "median seed-adjusted z-score": "-1.14 (active)"}, {"sequence": "GCAGCCUUGUCAUCGACAATT against PDLIM1", "median seed-adjusted z-score": -0.189}, {"sequence": "GAAUUGACUUCUUGUCUAATT against RAB41", "median seed-adjusted z-score": -0.534}, {"sequence": "CGCGUUCUUCGAUAUGGUATT against PCDHGB6", "median seed-adjusted z-score": 0.34}, {"sequence": "GAAGAUCAUUAGAUUUCUATT against SULT1B1", "median seed-adjusted z-score": -0.115}, {"sequence": "GCAAUUACAUGAGCGAGCATT against PLK1", "median seed-adjusted z-score": "-2.57 (active)"}, {"sequence": "GCUUUAACGUGUCUGUGCATT against SLC25A5", "median seed-adjusted z-score": -0.0501}, {"sequence": "GGAGUGCAAAAGGAACGAATT against APIP", "median seed-adjusted z-score": -0.0945}, {"sequence": "GGAACAAGAGUGGACGGAATT against PIAS3", "median seed-adjusted z-score": -0.216}, {"sequence": "CAUCGUCCAUGACAAGUCATT against GTF2IRD1", "median seed-adjusted z-score": -0.282}, {"sequence": "CCCAGAUCAUAUACUCCUATT against LYPLAL1", "median seed-adjusted z-score": -0.425}, {"sequence": "CCUUCGACCUCAAGAGACATT against OVOL1", "median seed-adjusted z-score": -0.0414}, {"sequence": "CAACAGCACCAGUUUGACATT against NAGLU", "median seed-adjusted z-score": -0.526}, {"sequence": "GGUCACCACUUGCAAGCUATT against ANG", "median seed-adjusted z-score": -0.481}, {"sequence": "CCGGAAUUUUUGACAAGAATT against PTGS2", "median seed-adjusted z-score": -0.21}, {"sequence": "CAUUCGCAAAGGAUCGUGATT against PAPSS2", "median seed-adjusted z-score": -0.201}, {"sequence": "CAAGCCUGAUUUCCACCUATT against DTD1", "median seed-adjusted z-score": "-1.58 (active)"}, {"sequence": "GAAUAUAACCUGCCGCUUUTT against CD44", "median seed-adjusted z-score": 0}, {"sequence": "CAGCUGCAAUUCUAGCUAATT against RETSAT", "median seed-adjusted z-score": "-1.7 (active)"}, {"sequence": "GCAGAACAACGAGCACAGATT against CTSW", "median seed-adjusted z-score": -0.342}, {"sequence": "GCAUUGACUUGGGUGAAGATT against GPR101", "median seed-adjusted z-score": -0.265}, {"sequence": "GUCCGGUGUUUGAACCUGATT against ABHD2", "median seed-adjusted z-score": "-1.21 (active)"}, {"sequence": "CGGUCUACAGCAUCGAGUATT against IL22RA1", "median seed-adjusted z-score": "-1.14 (active)"}, {"sequence": "GACAUAUAAUGACAUAGAUTT against TRAK1", "median seed-adjusted z-score": 0.298}, {"sequence": "CCAACGAACUCCUUACUUATT against SCP2", "median seed-adjusted z-score": 0.413}, {"sequence": "GCUCGUAAACUAGCUAAUATT against RCOR3", "median seed-adjusted z-score": 0.0446}]}]}
